# Test results reported in PMC7862700, “An all-to-all approach to the identification of sequence-specific readers for epigenetic DNA modifications on cytosine”.
# Key:
# Assay in all cases: DAPPL (digital affinity profiling via proximity ligation, sequencing); 10 mM Tris-HCl pH 7.5, 50 mM NaCl, 1 mM DTT, 4% glycerol, room temperature, 30 min; GST-TFs on glutathione beads, 16-mer random dsDNA library, 0.1% formaldehyde crosslink after washing; high values mean tight binding
# FLI1 = target: T1, FLI1 (Homo sapiens, UniProt Q01543 1-452); conditions: protein: recombinant; tags: N-terminal GST; dsDNA, one strand shown
# T1 sequence: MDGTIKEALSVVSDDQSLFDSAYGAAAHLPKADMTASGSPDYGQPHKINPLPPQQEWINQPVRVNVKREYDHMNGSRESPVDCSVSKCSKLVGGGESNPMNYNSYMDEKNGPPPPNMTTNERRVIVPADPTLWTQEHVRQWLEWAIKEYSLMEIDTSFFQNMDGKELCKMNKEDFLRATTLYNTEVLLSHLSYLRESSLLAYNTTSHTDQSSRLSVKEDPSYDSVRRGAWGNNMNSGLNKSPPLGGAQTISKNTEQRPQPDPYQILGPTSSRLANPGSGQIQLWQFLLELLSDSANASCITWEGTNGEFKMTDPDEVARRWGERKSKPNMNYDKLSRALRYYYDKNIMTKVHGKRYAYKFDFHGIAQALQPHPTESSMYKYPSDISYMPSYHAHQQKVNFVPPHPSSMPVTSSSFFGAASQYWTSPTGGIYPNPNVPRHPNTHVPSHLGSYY
# Summary of the method: (§1)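 After expression in yeast as GST fusions, human transcription factors were bound to glutathione beads, DNA-barcoded and mixed with a tag-only sample. The pools were incubated with 200 nmole of a 16-mer random double-stranded DNA library in Tris/NaCl/DTT/glycerol buffer (30 min, room temperature), washed and crosslinked with 0.1% formaldehyde. Proximity ligation with BsaI/T4 ligase ran for 1 h at 37 °C, before PCR amplification and sequencing on an Illumina NextSeq500. Binding signal is a hexamer's read frequency for a factor divided by its frequency for the tag-only sample.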
# ELK1 = target: T2, ELK1 (Homo sapiens, UniProt P19419 1-428); conditions: protein: recombinant; tags: N-terminal GST; dsDNA, one strand shown
# T2 sequence: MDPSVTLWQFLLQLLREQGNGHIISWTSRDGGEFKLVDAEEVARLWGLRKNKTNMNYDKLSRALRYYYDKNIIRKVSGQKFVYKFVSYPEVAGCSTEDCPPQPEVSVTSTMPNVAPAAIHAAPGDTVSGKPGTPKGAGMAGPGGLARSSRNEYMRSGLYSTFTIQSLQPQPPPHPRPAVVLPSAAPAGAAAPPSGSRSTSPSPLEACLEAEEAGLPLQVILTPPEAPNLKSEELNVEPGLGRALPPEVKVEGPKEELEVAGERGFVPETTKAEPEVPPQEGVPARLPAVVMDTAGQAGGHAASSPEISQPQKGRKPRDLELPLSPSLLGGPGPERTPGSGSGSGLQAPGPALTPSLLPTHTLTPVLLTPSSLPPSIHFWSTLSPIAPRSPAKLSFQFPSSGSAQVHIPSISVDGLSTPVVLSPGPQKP
# Summary of the method: as §1
# GABPA = target: T3, GABPA (Homo sapiens, UniProt Q06546 1-454); conditions: protein: recombinant; tags: N-terminal GST; dsDNA, one strand shown
# T3 sequence: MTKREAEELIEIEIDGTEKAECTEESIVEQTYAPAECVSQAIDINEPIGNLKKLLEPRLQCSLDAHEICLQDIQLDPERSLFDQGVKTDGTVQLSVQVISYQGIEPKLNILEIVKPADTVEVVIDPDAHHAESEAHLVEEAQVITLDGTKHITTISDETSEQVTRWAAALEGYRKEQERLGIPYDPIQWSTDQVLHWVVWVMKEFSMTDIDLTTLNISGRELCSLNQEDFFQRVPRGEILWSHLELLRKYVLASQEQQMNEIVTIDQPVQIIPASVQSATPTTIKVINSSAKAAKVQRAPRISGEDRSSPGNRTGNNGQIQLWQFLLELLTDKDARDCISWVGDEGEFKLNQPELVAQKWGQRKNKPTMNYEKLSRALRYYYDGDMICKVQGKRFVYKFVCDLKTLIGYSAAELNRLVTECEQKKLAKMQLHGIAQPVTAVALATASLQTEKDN
# Summary of the method: as §1
# ERG = target: T4, ERG (Homo sapiens, UniProt P11308 1-479); conditions: protein: recombinant; tags: N-terminal GST; dsDNA, one strand shown
# T4 sequence: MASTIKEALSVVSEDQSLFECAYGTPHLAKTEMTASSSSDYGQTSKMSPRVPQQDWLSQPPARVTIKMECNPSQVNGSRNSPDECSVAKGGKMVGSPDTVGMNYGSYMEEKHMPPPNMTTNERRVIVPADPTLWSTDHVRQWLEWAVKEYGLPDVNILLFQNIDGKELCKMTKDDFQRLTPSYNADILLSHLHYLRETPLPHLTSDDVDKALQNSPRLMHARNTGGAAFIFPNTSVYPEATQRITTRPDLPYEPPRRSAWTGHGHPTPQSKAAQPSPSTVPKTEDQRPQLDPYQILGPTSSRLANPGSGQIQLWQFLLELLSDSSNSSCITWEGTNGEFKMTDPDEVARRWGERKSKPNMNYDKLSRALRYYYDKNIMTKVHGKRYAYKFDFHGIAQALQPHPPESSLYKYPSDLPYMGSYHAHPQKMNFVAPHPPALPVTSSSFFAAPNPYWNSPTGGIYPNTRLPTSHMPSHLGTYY
# Summary of the method: as §1
# ELF1 = ELF1 (Homo sapiens, UniProt P32519 1-619); conditions: protein: recombinant; tags: N-terminal GST; dsDNA, one strand shown
# Chain of ELF1 (P32519 whole entry): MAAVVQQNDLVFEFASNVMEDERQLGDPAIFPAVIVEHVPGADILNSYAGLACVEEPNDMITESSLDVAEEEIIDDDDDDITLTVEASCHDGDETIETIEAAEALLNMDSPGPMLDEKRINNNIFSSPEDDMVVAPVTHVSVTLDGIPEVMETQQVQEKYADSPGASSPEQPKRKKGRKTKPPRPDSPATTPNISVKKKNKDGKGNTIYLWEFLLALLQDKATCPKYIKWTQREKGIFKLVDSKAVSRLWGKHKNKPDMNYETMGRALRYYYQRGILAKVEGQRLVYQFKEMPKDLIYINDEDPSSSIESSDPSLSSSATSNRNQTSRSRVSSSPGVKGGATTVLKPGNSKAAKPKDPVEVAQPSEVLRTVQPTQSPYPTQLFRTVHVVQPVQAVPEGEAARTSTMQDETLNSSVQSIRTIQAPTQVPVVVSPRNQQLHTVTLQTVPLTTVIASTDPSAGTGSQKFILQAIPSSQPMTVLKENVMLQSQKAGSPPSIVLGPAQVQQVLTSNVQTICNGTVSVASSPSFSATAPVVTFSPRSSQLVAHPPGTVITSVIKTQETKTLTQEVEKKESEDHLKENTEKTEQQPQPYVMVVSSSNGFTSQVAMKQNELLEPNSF
# Summary of the method: as §1
# EHF = target: T5, EHF (Homo sapiens, UniProt Q9NZC4 1-300); conditions: protein: recombinant; tags: N-terminal GST; dsDNA, one strand shown
# T5 sequence: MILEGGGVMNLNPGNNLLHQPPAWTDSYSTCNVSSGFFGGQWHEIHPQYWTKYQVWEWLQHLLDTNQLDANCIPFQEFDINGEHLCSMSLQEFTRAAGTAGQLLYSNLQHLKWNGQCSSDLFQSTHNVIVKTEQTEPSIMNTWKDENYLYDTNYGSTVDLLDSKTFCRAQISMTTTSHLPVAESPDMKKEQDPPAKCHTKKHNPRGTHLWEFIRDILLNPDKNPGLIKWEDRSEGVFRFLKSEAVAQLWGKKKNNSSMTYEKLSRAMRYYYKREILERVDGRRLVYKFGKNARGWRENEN
# Summary of the method: as §1
# SPI1 = SPI1 (Homo sapiens, UniProt P17947 1-270); conditions: protein: recombinant; tags: N-terminal GST; dsDNA, one strand shown
# Summary of the method: as §1
# SPIB = SPIB (Homo sapiens, UniProt Q01892 1-262); conditions: protein: recombinant; tags: N-terminal GST; dsDNA, one strand shown
# Chain of SPIB (Q01892 whole entry): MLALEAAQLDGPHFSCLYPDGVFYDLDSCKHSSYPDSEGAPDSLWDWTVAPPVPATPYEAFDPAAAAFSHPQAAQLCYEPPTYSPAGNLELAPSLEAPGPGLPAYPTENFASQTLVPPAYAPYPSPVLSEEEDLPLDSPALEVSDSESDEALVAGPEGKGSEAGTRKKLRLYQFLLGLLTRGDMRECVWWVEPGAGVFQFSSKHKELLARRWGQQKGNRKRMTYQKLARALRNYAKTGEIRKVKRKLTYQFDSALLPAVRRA
# Summary of the method: as §1
# ELK3 = target: T6, ELK3 (Homo sapiens, UniProt P41970 1-407); conditions: protein: recombinant; tags: N-terminal GST; dsDNA, one strand shown
# T6 sequence: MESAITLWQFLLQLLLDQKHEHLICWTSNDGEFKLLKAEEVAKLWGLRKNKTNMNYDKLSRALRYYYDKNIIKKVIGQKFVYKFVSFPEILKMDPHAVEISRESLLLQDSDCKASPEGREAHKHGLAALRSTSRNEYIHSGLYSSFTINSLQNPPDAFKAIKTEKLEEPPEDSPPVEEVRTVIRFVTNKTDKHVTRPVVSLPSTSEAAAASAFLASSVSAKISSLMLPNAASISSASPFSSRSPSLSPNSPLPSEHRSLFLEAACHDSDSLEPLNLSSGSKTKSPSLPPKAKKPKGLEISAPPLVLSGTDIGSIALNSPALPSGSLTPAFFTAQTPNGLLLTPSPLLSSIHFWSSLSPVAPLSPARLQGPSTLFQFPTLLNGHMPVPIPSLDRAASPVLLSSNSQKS
# Summary of the method: as §1
# FEV = target: T7, FEV (Homo sapiens, UniProt Q99581 1-238); conditions: protein: recombinant; tags: N-terminal GST; dsDNA, one strand shown
# T7 sequence: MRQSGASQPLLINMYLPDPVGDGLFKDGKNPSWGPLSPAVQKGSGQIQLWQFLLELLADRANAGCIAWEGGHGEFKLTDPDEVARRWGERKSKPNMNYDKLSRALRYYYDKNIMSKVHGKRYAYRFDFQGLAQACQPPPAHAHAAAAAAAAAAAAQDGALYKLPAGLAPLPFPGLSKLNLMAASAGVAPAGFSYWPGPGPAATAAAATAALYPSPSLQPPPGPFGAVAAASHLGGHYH
# Summary of the method: as §1
# ETV5 = ETV5 (Homo sapiens, UniProt P41161 1-510); conditions: protein: recombinant; tags: N-terminal GST; dsDNA, one strand shown
# Chain of ETV5 (P41161 whole entry): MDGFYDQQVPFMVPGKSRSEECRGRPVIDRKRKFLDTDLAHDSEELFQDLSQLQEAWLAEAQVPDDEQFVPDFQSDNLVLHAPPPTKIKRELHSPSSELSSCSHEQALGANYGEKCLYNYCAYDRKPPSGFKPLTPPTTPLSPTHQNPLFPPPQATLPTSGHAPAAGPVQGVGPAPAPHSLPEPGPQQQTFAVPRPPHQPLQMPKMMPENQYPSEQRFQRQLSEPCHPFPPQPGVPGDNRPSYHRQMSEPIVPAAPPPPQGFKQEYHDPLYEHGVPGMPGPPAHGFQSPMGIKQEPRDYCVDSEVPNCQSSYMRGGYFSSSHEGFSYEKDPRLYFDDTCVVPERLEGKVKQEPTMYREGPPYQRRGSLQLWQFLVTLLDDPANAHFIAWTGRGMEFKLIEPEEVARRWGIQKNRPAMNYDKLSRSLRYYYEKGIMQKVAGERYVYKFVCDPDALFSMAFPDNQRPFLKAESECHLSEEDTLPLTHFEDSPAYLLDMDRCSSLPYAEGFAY
# Summary of the method: as §1
# HSF1 = HSF1 (Homo sapiens, UniProt Q00613 1-529); conditions: protein: recombinant; tags: N-terminal GST; chain copies: 3; dsDNA, one strand shown
# Chain of HSF1 (Q00613 whole entry): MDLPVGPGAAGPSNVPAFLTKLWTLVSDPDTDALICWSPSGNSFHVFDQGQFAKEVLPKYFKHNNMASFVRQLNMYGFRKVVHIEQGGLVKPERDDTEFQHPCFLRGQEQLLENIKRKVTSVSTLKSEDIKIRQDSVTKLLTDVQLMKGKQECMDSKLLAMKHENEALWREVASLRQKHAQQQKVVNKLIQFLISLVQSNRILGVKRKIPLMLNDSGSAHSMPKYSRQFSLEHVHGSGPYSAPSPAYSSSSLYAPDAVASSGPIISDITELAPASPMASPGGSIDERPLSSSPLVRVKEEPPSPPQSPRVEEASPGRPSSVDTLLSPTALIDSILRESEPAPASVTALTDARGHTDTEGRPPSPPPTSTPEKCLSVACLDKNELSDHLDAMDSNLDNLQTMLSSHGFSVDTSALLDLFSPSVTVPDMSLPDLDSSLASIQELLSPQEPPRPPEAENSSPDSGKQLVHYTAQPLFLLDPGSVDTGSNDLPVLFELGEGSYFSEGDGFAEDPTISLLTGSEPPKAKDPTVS
# Summary of the method: as §1
# SPIC = target: T8, SPIC (Homo sapiens, UniProt Q8N5J4 1-248); conditions: protein: recombinant; tags: N-terminal GST; dsDNA, one strand shown
# T8 sequence: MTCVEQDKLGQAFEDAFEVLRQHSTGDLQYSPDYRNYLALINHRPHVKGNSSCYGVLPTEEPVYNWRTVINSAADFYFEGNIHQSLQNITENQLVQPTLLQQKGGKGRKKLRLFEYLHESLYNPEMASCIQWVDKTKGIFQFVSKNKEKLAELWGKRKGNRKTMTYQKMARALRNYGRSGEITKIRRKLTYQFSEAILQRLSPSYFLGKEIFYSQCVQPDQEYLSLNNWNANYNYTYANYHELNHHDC
# Summary of the method: as §1
# ELF4 = ELF4 (Homo sapiens, UniProt Q99607 1-663); conditions: protein: recombinant; tags: N-terminal GST; dsDNA, one strand shown
# Chain of ELF4 (Q99607 whole entry): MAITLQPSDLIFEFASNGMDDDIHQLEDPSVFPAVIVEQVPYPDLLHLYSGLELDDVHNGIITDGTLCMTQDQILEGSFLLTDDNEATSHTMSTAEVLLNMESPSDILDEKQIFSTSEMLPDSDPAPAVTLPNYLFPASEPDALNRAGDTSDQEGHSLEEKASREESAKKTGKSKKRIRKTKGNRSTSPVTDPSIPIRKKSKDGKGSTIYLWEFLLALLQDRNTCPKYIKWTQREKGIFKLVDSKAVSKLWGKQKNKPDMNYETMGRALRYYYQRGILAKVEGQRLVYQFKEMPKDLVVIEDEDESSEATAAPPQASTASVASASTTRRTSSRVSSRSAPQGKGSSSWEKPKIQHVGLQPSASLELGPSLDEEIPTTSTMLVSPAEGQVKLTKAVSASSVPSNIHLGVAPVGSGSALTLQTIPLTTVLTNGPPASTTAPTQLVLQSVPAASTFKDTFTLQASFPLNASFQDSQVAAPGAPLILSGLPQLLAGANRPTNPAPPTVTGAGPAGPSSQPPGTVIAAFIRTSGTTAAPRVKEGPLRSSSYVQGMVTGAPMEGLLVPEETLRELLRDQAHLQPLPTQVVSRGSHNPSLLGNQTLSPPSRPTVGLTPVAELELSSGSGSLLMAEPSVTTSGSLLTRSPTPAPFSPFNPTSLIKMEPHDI
# Summary of the method: as §1
# ELK4 = target: T9, ELK4 (Homo sapiens, UniProt P28324-2 1-405); conditions: protein: recombinant; tags: N-terminal GST; dsDNA, one strand shown
# T9 sequence: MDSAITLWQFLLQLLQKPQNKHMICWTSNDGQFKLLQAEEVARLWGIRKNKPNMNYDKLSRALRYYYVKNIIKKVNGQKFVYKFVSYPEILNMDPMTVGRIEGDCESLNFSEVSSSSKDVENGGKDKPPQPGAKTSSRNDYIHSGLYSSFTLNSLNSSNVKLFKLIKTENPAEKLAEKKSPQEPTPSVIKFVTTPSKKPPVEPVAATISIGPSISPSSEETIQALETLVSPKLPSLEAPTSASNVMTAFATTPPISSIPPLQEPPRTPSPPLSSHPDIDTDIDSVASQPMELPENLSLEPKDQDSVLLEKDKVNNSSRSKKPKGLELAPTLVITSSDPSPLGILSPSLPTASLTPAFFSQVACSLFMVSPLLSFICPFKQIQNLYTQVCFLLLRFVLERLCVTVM
# Summary of the method: as §1
# ETV2 = target: T10, ETV2 (Homo sapiens, UniProt O00321 1-342); conditions: protein: recombinant; tags: N-terminal GST; dsDNA, one strand shown
# T10 sequence: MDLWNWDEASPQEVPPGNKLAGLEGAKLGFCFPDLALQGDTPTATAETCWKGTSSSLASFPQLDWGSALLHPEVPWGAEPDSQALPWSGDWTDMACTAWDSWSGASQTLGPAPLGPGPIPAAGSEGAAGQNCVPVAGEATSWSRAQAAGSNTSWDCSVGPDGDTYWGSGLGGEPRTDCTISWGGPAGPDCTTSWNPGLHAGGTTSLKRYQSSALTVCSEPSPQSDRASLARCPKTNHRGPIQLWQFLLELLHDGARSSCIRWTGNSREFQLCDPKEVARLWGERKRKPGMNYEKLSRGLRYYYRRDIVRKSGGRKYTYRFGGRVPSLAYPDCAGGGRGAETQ
# Summary of the method: as §1
# ELF3 = target: T11, ELF3 (Homo sapiens, UniProt P78545 1-371); conditions: protein: recombinant; tags: N-terminal GST; dsDNA, one strand shown
# T11 sequence: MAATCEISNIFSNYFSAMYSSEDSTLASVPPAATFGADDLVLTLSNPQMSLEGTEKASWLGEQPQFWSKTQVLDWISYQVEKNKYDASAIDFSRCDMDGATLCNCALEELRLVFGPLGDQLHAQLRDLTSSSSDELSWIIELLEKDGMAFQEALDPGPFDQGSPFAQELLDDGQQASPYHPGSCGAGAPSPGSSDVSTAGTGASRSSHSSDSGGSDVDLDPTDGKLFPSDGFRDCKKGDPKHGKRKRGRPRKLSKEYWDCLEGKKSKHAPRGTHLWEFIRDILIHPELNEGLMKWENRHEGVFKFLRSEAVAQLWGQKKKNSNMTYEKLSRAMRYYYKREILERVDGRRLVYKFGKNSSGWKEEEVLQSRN
# Summary of the method: as §1
# CRX = CRX (Homo sapiens, UniProt O43186 1-299); conditions: protein: recombinant; tags: N-terminal GST; dsDNA, one strand shown
# Chain of CRX (O43186 whole entry): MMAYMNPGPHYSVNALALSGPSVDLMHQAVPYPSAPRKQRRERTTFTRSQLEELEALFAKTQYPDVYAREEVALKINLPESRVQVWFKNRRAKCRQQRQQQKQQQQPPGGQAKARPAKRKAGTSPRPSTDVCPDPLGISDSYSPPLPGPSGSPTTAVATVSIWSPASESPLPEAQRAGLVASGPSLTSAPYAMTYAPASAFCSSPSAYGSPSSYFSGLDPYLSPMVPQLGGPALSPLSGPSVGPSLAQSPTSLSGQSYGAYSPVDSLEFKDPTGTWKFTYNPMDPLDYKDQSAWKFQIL
# Summary of the method: as §1
# ETV1 = ETV1 (Homo sapiens, UniProt P50549 1-477); conditions: protein: recombinant; tags: N-terminal GST; dsDNA, one strand shown
# Chain of ETV1 (P50549 whole entry): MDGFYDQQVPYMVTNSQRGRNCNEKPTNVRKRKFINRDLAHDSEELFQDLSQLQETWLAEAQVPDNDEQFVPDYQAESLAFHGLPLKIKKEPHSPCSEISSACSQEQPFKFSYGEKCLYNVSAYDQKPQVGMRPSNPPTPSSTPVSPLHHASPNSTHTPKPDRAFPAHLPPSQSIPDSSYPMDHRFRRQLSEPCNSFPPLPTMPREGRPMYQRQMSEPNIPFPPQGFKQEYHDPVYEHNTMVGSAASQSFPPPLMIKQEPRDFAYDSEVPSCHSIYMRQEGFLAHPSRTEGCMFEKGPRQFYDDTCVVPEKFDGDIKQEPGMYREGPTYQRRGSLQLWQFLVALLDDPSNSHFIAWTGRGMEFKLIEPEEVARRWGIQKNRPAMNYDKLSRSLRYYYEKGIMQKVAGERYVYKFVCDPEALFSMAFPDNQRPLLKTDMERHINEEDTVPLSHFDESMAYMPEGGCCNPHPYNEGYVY
# Summary of the method: as §1
sequence,measurement,setting,value
ATTCCT,binding signal,FLI1,"1.46 fold enrichment (6-mer frequency, TF over GST control)"
same,binding signal,ELK1,"1.37 fold enrichment (6-mer frequency, TF over GST control)"
same,binding signal,GABPA,"1.28 fold enrichment (6-mer frequency, TF over GST control)"
same,binding signal,ERG,"1.27 fold enrichment (6-mer frequency, TF over GST control)"
same,binding signal,ELF1,"1.42 fold enrichment (6-mer frequency, TF over GST control)"
same,binding signal,EHF,"1.34 fold enrichment (6-mer frequency, TF over GST control)"
same,binding signal,SPI1,"1.46 fold enrichment (6-mer frequency, TF over GST control)"
same,binding signal,SPIB,"1.43 fold enrichment (6-mer frequency, TF over GST control)"
same,binding signal,ELK3,"1.3 fold enrichment (6-mer frequency, TF over GST control)"
same,binding signal,FEV,"1.34 fold enrichment (6-mer frequency, TF over GST control)"
same,binding signal,ETV5,"1.39 fold enrichment (6-mer frequency, TF over GST control)"
same,binding signal,HSF1,"1.57 fold enrichment (6-mer frequency, TF over GST control)"
same,binding signal,SPIC,"1.27 fold enrichment (6-mer frequency, TF over GST control)"
same,binding signal,ELF4,"1.39 fold enrichment (6-mer frequency, TF over GST control)"
same,binding signal,ELK4,"1.22 fold enrichment (6-mer frequency, TF over GST control)"
same,binding signal,ETV2,"1.45 fold enrichment (6-mer frequency, TF over GST control)"
same,binding signal,ELF3,"1.2 fold enrichment (6-mer frequency, TF over GST control)"
same,binding signal,CRX,"1.33 fold enrichment (6-mer frequency, TF over GST control)"
same,binding signal,ETV1,"1.28 fold enrichment (6-mer frequency, TF over GST control)"
